Assay outcomes from PubChem.
S1P2 antag: antagonists of human S1P2 receptor; 97,000 tested, 0.21% active; inhibition, % at 5 µM; AID 736; O95136; cell-based S1P2 antagonist assay, inhibition at 5 uM; in the data active = inhibition above about 45%;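 note: CRE beta-lactamase reporter cells expressing human S1P2 stimulated with S1P; 0% = agonist at EC80 alone and 100% = agonist plus reference antagonist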
Target sequence (O95136 whole entry, looked up): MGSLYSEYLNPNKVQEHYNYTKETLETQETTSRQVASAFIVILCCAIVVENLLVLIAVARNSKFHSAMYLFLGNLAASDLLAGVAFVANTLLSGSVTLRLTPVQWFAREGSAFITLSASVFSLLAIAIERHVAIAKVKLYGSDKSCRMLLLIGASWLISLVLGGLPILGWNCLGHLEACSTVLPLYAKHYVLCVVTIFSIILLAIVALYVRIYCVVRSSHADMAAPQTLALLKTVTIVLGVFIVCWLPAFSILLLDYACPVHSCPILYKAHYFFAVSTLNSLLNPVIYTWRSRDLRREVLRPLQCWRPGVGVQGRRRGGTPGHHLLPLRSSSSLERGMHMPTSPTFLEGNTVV
GALR2 agonist: activates the human galanin receptor 2. O43603. activation, % (test concentration not listed). 140,000 tested, 0.48% active. GALR2-expressing cells, agonist activation read-out; in the data active = activation above about 5%, passing the limit was not always enough;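 note: 0% = vehicle buffer wells and 100% = reference agonist at full effect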
CD11b adhes enh: enhancers of human CD11b/CD18 binding to fibrinogen; K562 CD11b/CD18 adhesion to fibrinogen, ATPlite luminescence; activation, % at 10 µM; 93,000 tested, 0.07% active; AID 1499;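 active = 10 µM primary screen giving 50% or more activity, confirmed by 40% or more on retest at that dose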
S1P2 agonist: agonists of human S1P2 receptor; activation, % at 4.5 µM; O95136; 97,000 tested, 0.46% active; S1P2-expressing cell line, agonist reporter read-out; in the data active = activation above about 16%;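 note: 0% = vehicle low control and 100% = maximal reference agonist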
CD11b adhes inh: CD11b/CD18-fibrinogen binding inhibition; inhibition, % at 10 µM; 93,000 tested, 0.54% active; K562 CD11b/CD18 adhesion to fibrinogen, ATPlite luminescence; Mn2+ added to activate the integrin;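 active = primary inhibition of 50% or more at 10 µM, then 40% or more on retest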
GALR2 blocker: antagonists of human galanin receptor 2 (GALR2); O43603; GALR2-expressing cells, antagonist mode; inhibition, % at 4 µM; 140,000 tested, 0.39% active; in the data active = inhibition above about 27%;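 note: cells stimulated with galanin 1-16 at roughly its EC80; 0% = agonist challenge control and 100% = basal control without agonist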
* = called active by the depositor; / = no result shown. This is a sample that favours compounds with a hit; in the whole collection about 1.4% have one here.

SMILES | S1P2 antag | GALR2 agonist | CD11b adhes enh | S1P2 agonist | CD11b adhes inh | GALR2 blocker
Cc1nn(-c2nc3ccccc3s2)c(N)c1-c1ccccc1 | 3 | -3 | 4 | 22* | 19 | 11
COc1ccccc1NS(=O)(=O)c1ccc(NC(=O)CCNC(=O)c2ccco2)cc1 | -15 | 0 | 68* | -5 | -2 | -4
Cc1ccc(-c2cc(C(F)F)n3ncc(C(=O)Nc4c(C)nn(Cc5c(Cl)cccc5Cl)c4C)c3n2)cc1 | 11 | 0 | 116* | -10 | 32 | 6
C/C(=N\NS(=O)(=O)c1ccc(C)c([N+](=O)[O-])c1)c1cc2ccccc2o1 | 0 | -2 | -3 | -2 | 20 | 3
Cc1cc(-n2c(=O)c(C#N)cc3c(=O)n4cccc(C)c4nc32)no1 | / | 19* | -3 | / | -6 | -7
CCOC(=O)C1=C(O)/C(=C/c2cn(CC(=O)NCC3CCCO3)c3ccccc23)SC1=Nc1ccc(C)cc1 (stereo not drawn) | 3 | 1 | / | -5 | / | 34*
CCn1c(=O)c(C(=O)Nc2nc3ccccc3[nH]2)c(O)c2ccccc21 | 79* | 1 | -8 | 4 | 96* | 2
O=c1c2ccccc2nc(-c2ccccc2)n1Cc1ccco1 | -4 | -1 | -4 | 33* | 2 | -9
N#C/C(=C(/O)c1ccco1)c1nc2ccccc2s1 | -1 | 0 | -8 | -11 | 52* | 5
CCn1c(SCc2nc3ccccc3c(=O)[nH]2)nc2ccccc2c1=O | -9 | 2 | / | 15 | / | -8
CCCCn1c(=NC(=O)c2cccnc2)c(C(=O)OCC)cc2c(=O)n3ccccc3nc21 | -12 | 4 | 2 | 9 | 3 | -6
COc1nnc(-c2ccc(N3CCOCC3)c(NC(=O)c3ccco3)c2)c2ccccc12 | -37 | 0 | 4 | 0 | -26 | -13
O=C1/C(=C/c2ccco2)CCc2ccccc21 | / | 0 | / | / | / | -4
C/C(=N\NS(=O)(=O)c1ccc(Cl)c([N+](=O)[O-])c1)c1cc2ccccc2o1 | 0 | -2 | -10 | -4 | 97* | -5
COc1ccc2cc(C(c3nnnn3Cc3ccccc3)N3CCCCCC3)c(=O)[nH]c2c1 (stereo not drawn) | 16 | 0 | -4 | -6 | -16 | -9
Cc1cc(/C=C(/C#N)c2nc3ccccc3[nH]2)c(C)n1-c1cccc([N+](=O)[O-])c1 | -13 | 0 | 52 | 30* | -25 | -3
O=C1C2CCCN2c2ccc(S(=O)(=O)N3CCOCC3)cc2N1Cc1ccccc1F (stereo not drawn) | 5 | 0 | / | -5 | / | -3
COC(=O)/C(=C(/F)Sc1cc(C)c(O)c(C)c1)C(F)(F)F | 15 | -1 | -7 | 0 | 55* | 8
NC(=O)c1ccc(NC(=O)C2CCCO2)cc1 (stereo not drawn) | 6 | -3 | / | 219* | / | -2
CC(C)C1N=C2c3ccccc3N=C(SCc3cc(=O)n4cc(Cl)ccc4n3)N2C1=O (stereo not drawn) | -34 | 0 | -3 | 25* | -14 | -9
c1ccc2c(c1)ncn2Cc1nnc2sc(-c3ccncc3)nn12 | 2 | 0 | -3 | 0 | -1 | -11
CCOCCCn1c(=NC(=O)c2cccnc2)c(C(=O)OCC)cc2c(=O)n3ccccc3nc21 | -28 | 6.0* | 2 | 10 | -20 | -10
Nc1nc(-c2ccccc2)cn1N | 5 | -1 | -2 | -1 | 22 | -16
COc1cc(CNC2CCCC2)cc(Cl)c1OCc1ccccc1Cl | -5 | 0 | / | -3 | / | -11
Cc1c(/C=N/NC(=O)C(C)(C)Oc2ccc(Cl)cc2)cnn1C | 11 | -1 | 6 | -4 | 3 | 8
SMILES | S1P2 antag | GALR2 agonist | CD11b adhes enh | S1P2 agonist | CD11b adhes inh | GALR2 blocker
O=C(/C=C/c1cn(CC(O)CN2CCCCCC2)c2ccccc12)c1cccs1 (stereo not drawn) | / | 2 | / | / | / | 20
COC(=O)c1ccc(N2CCN(S(=O)(=O)c3ccc(C)cc3)CC2)c([N+](=O)[O-])c1 | 29 | -3 | 12 | -7 | 25 | 10
O=C(O)CC(NS(=O)(=O)c1cccc2nsnc12)c1ccc(F)cc1 (stereo not drawn) | 7 | -2 | -9 | -5 | 60* | 3
COc1ccc(Cn2c(N)c(C#N)c3nc4ccccc4nc32)cc1OC | -85 | 3 | 0 | 21* | -20 | -9
COc1ccc(S(=O)(=O)N=C2C=C(C)C(=O)C(C)=C2)cc1 | -19 | -3 | 10 | 0 | 89* | 6
COCCCNC(=O)c1c(N)n(-c2cccc(S(N)(=O)=O)c2)c2nc3ccccc3nc12 | -15 | 3 | 15 | 11 | -29 | 0
CC(C)(C)C(=O)Nc1ccc(-c2cn3ccsc3n2)cc1 | 11 | -1 | -9 | -4 | 61* | 5
CC(c1ccccc1)C1CC(=O)N(c2ccc(C(=O)O)cc2)C1=O (stereo not drawn) | -14 | -1 | 1 | 1 | 29 | -8
